Here are results for seven compounds from PubChem BioAssay (Tox21).

Each structure is given as a SMILES string. Where “and” joins values, the source holds several entries; their conditions need not be identical. Equal values may be shown once. Inconclusive results are not listed. Some compounds were tested as several samples or in several runs, with calls that do not always agree. Calls of active or inactive are those of the source. Unless noted, the call rests on the fitted dose curve; in most records, active means well fitted curve in the direction sought with a large enough effect in the repeat runs; inconclusive means weak or mixed curves; inactive means no such curve, though single readings can be large; an effect the other way counts as inactive or inconclusive.

The nature of assay [1]: qHTS assay to identify small molecule agonists of the peroxisome proliferator-activated receptor delta (PPARd) signaling pathway - cell viability counter screen (AID 743211). Further: nearly all actives have a fitted effect of over 55% in size. Further: potency means the concentration at half of the fitted maximal effect. A digest of the protocol: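 Viability of GeneBLAzer PPARd UAS-bla HEK293H cells was assessed after 17 h compound incubation at 37C, using CellTiter-Glo reagent added after the reporter read and luminescence recorded 30 min later.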
Background: In qHTS, concentration-response curves come from the screen itself.

In assay [2] the target is Peroxisome proliferator-activated receptor delta (Homo sapiens) (UniProt Q03181). Description: qHTS assay to identify small molecule agonists of the peroxisome proliferator-activated receptor delta (PPARd) signaling pathway (AID 743212; calls by dose curve;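 further: HEK293H cells with PPARd UAS beta-lactamase reporter GeneBLAzer system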). A digest of the protocol:
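Beta-lactamase reporter readout: a ratiometric FRET signal from the LiveBLAzer substrate after 2 h at room temperature. Compound exposure at 37 °C in PPARδ-bla HEK293H cells driven by an upstream activator sequence.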

Assay [3] is described as follows: qHTS assay to identify small molecule antagonists of the peroxisome proliferator-activated receptor delta (PPARd) signaling pathway - cell viability counter screen (AID 743213). Further: nearly all actives have a fitted effect of over 50% in size. A digest of the protocol:
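Luminescence from CellTiter-Glo, added after the bla read and incubated 30 min at room temperature, gives viability of HEK293H PPARd-bla cells exposed to compounds for 17 h at 37 C with 300 nM L165041.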

Assay [4] deals with Peroxisome proliferator-activated receptor delta (Homo sapiens) (UniProt Q03181). Description: qHTS assay to identify small molecule antagonists of the peroxisome proliferator-activated receptor delta (PPARd) signaling pathway (AID 743215; active means well fitted inhibition curve with a large enough effect in the signal ratio in the repeat runs, not every such curve was filed as active; the % refers to the signal ratio;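 further: cells stimulated with agonist L165041 at 300 nM final during compound exposure; series mostly up to about 62 µM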). A digest of the protocol:
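Here, a reporter line (HEK293H, beta-lactamase under a UAS) measures PPARd signaling. Compounds are tested against agonist L165041 at 300 nM final concentration over 17 h at 37 C, with fluorescence read after substrate.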

Assay [5] addresses Bile acid receptor (Homo sapiens) (UniProt Q96RI1). Description: qHTS assay to identify small molecule antagonists of the farnesoid-X-receptor (FXR) signaling pathway (AID 743217; active means well fitted inhibition curve with a large enough effect in the signal ratio in the repeat runs, not every such curve was filed as active; the % refers to the signal ratio). A digest of the protocol: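 Test compounds are pin-transferred onto FXR-bla HEK 293T cells, then chenodeoxycholic acid is added at 50 uM final. After 16 h at 37 °C, LiveBLAzer B/G substrate is applied for 2 h at room temperature and fluorescence read.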

Assay [6] has the same target. Put plainly: qHTS assay to identify small molecule agonists of the farnesoid-X-receptor (FXR) signaling pathway (AID 743220; active means well fitted activation curve with a large enough effect in the signal ratio in the repeat runs, not every such curve was filed as active; the % refers to the signal ratio). A digest of the protocol:
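FXR-UAS-bla HEK 293T cells carrying a UAS-driven beta-lactamase reporter were plated for 5 h at 37C/5% CO2, then exposed to DMSO-dissolved Tox21 10K compounds for 16 h at 37C. A LiveBLAzer B/G FRET substrate was loaded for 2 h at room temperature before fluorescence reading.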

A short description of assay [7]: qHTS assay to identify small molecule antagonists of the farnesoid-X-receptor (FXR) signaling pathway - cell viability counter screen (AID 743221; active means well fitted cell-killing curve with a large enough effect in the repeat runs, not every such curve was filed as active; further: nearly all actives have a fitted effect of over 50% in size). A digest of the protocol:
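Quantitative HTS of the Tox21 10K library run in parallel with the beta-lactamase reporter read. HEK 293T cells carrying a UAS-driven bla reporter got compound and 50 uM CDCA (final) for 16 h; ATP-based luminescence followed.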

Assay [8] deals with Vitamin D3 receptor (Homo sapiens) (UniProt P11473). Description: qHTS assay to identify small molecule agonists of the vitamin D receptor (VDR) signaling pathway (AID 743222; calls by dose curve). A digest of the protocol:
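Tox21 cell reporter format: VDR-bla line, 16 h compound exposure in 5% CO2 at 37C, then fluorescence intensity after 2 h with LiveBLAzer B/G FRET substrate.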

For assay [9] the target is unchanged. Description: qHTS assay to identify small molecule antagonists of the vitamin D receptor (VDR) signaling pathway (AID 743223; active means well fitted inhibition curve with a large enough effect in the signal ratio in the repeat runs, not every such curve was filed as active; the % refers to the signal ratio). A digest of the protocol: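 Fluorescence from LiveBLAzer B/G FRET substrate, read after 2 h at room temperature, reflects beta-lactamase reporter activity in VDR-bla cells treated 16 h at 37C with compounds and agonist 1alpha,25-dihydroxyvitamin D3 (3 nM final).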

The nature of assay [10]: qHTS assay to identify small molecule agonists of the vitamin D receptor (VDR) signaling pathway - cell viability counter screen (AID 743224). Further: nearly all actives have a fitted effect of over 50% in size. Further: potency means the concentration at half of the fitted maximal effect. A digest of the protocol:
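CellTiter-Glo viability readout on VDR-bla cells, measured after 16 h of compound treatment at 37C in the same wells.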

Assay [11] can be described thus: qHTS assay to identify small molecule antagonists of the vitamin D receptor (VDR) signaling pathway - cell viability counter screen (AID 743225). Further: nearly all actives have a fitted effect of over 50% in size. A digest of the protocol: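 Cells (VDR-UAS-bla HEK 293T) are plated, rested 4 h at 37C, dosed with compound and 3 nM final 1-alpha,25-dihydroxy vitamin D3, and incubated 16 h. Viability is taken from CellTiter-Glo luminescence in the reporter wells.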

The nature of assay [12]: qHTS assay to identify small molecule agonists of the NFkB signaling pathway - cell viability counter screen (AID 1159515; calls by dose curve; further: series mostly up to about 61 µM; nearly all actives have a fitted effect of over 55% in size). A digest of the protocol:
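Tox21 library compounds were tested for cytotoxicity against NFkB-bla ME-180 cells during a 5 hr exposure at 37 C. CellTiter-Glo luminescence served as the viability read-out.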

A short description of assay [13]: qHTS assay to identify small molecule agonists of the endoplasmic reticulum stress response signaling pathway (AID 1159516; active means well fitted activation curve with a large enough effect in the signal ratio in the repeat runs, not every such curve was filed as active; the % refers to the signal ratio). A digest of the protocol:
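Fluorescence at 460 and 530 nm (405 nm excitation) reports beta-lactamase from an ER stress response element in HeLa cells treated 5 hr at 37 C.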

Assay [14] is described as follows: qHTS assay to identify small molecule agonists of the endoplasmic reticulum stress response signaling pathway - cell viability counter screen (AID 1159517; calls by dose curve). A digest of the protocol:
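ESRE-bla HeLa cells (1,500/well) were plated overnight at 37 C and exposed to compounds for 5 hr. After the 2 hr beta-lactamase substrate read, CellTiter-Glo went into the same wells, and luminescence was read after 30 min at room temperature.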

Assay [15] in a line: qHTS assay to identify small molecule antagonists of the retinoid-related orphan receptor gamma (ROR-gamma) signaling pathway - cell viability counter screen (AID 1159520). Further: nearly all actives have a fitted effect of over 50% in size. A digest of the protocol:
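Cytotoxicity was read from cellular ATP (CellTiter-Glo luminescence) after 16 hr at 37 C with 1 uM doxycycline induction. The inducer was added 2 hr after compound transfer to Tet-on ROR gamma CHO cells.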

The target of assay [16] is Nuclear receptor ROR-gamma (Homo sapiens) (UniProt P51449). Put plainly: qHTS assay to identify small molecule antagonists of the retinoid-related orphan receptor gamma (ROR-gamma) signaling pathway (AID 1159521; further: nearly all actives have a fitted effect of over 50% in size; further: potency means the concentration at half of the fitted maximal effect). A digest of the protocol: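 RORγ antagonism is scored from reduced reporter luminescence in Tet-on CHO cells. Induction used 1 uM final doxycycline hyclate for 16 h at 37 C, following a 2 h compound exposure.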

Assay [17] in a line: qHTS assay to identify small molecule agonists of the AP-1 signaling pathway - cell viability counter screen (AID 1159525; calls by dose curve; further: nearly all actives have a fitted effect of over 55% in size; further: potency means the concentration at half of the fitted maximal effect). A digest of the protocol: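 Intracellular ATP by Cell Titer Glo luminescence (30 min, RT) in the same ME-180 AP-1-bla wells after the 5 h compound exposure at 37 °C. Normalised to tetra n-octyl ammonium bromide and DMSO controls.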
Assay [18] can be described thus: qHTS assay to identify small molecule agonists of the AP-1 signaling pathway (AID 1159526; calls by dose curve).
The nature of assay [19]: qHTS assay to identify small molecule agonists of the farnesoid-X-receptor (FXR) signaling pathway - cell viability counter screen (AID 743218). Further: nearly all actives have a fitted effect of over 45% in size. A digest of the protocol: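 Quantitative HTS counter screen measuring ATP-based viability via CellTiter-Glo luminescence in HEK 293T cells carrying a UAS-driven beta-lactamase reporter, after 16 h compound exposure at 37 C.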
Assay [20] concerns the target Retinoic acid receptor RXR-alpha (Homo sapiens) (UniProt P19793). Put plainly: qHTS assay to identify small molecule agonists of the RXR signaling pathway (AID 1159527; calls by dose curve; further: nearly all actives have a fitted effect of over 35% in size). A digest of the protocol:
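qHTS of the Tox21 10K library in GeneBLAzer RXR-alpha HEK 293T cells carrying a beta-lactamase reporter […]; 16 hr treatment, 9-cis retinoic acid as agonist control, FRET read-out.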

Retinoic acid receptor RXR-alpha (Homo sapiens), sequence (P19793 whole entry, looked up): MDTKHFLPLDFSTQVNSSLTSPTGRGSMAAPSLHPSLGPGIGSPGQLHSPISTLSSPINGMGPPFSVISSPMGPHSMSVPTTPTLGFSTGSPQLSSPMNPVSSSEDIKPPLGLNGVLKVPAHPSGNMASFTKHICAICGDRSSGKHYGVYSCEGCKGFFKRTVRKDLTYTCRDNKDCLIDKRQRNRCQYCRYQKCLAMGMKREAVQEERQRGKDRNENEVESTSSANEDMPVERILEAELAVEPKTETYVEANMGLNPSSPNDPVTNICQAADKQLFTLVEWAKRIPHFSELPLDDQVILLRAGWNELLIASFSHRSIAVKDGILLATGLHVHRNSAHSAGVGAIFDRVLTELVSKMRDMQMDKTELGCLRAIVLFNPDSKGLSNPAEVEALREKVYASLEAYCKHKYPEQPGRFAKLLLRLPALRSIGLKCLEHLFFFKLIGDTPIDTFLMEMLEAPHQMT
Peroxisome proliferator-activated receptor delta (Homo sapiens), sequence (Q03181 whole entry, looked up): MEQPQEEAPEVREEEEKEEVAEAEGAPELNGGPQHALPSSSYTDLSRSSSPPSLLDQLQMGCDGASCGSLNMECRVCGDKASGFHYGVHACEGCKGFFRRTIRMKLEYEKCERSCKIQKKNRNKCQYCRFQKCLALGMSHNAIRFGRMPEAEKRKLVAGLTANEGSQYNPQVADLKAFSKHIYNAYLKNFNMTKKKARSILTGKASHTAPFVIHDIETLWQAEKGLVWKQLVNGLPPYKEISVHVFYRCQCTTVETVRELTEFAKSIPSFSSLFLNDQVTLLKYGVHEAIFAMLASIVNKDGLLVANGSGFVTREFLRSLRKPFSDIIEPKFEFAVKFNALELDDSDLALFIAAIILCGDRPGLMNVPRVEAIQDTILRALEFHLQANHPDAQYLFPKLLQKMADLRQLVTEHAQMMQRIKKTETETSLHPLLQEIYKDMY
Vitamin D3 receptor (Homo sapiens), sequence (P11473 whole entry, looked up): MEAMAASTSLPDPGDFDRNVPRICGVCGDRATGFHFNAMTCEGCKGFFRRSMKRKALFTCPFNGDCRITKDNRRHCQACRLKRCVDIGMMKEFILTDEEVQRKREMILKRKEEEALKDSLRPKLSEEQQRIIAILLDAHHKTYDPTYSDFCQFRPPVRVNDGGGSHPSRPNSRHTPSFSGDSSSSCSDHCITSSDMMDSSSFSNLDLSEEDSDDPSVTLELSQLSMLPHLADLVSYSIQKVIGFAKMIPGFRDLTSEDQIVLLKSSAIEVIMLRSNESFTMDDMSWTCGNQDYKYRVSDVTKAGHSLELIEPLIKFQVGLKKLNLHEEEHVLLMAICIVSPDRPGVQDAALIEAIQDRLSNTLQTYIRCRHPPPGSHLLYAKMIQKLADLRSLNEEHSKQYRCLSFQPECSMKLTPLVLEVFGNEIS
Bile acid receptor (Homo sapiens), sequence (Q96RI1 whole entry, looked up): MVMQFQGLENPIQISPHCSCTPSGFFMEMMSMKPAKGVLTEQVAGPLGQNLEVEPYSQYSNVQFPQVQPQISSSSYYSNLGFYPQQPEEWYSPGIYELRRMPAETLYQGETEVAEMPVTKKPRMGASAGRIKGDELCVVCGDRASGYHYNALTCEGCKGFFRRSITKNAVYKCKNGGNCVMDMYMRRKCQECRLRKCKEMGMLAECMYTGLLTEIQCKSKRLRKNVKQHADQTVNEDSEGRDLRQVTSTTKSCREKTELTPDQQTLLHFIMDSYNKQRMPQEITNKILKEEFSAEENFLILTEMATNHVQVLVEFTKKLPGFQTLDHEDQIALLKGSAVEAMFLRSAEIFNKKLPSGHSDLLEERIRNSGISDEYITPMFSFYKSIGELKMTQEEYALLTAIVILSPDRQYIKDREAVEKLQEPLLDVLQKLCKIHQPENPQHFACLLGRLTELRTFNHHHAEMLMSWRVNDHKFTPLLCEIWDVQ

As for `OCCOCCO`, the Potency result in assay [1], in assay [2], in assay [3], in [4], in [5] and in assay [6] was “inactive” throughout. Further, the Potency result in assay [7], in assay [9], in assay [10], in assay [11], in [12] and in assay [13] was “inactive” throughout. Further, the Potency entry in assay [14], in [15], in assay [16] and in assay [17] was “inactive” throughout. In addition, the outcome in assay [8] and in assay [18] was inactive.

On to `C[C@]12CCC(=O)C=C1CC[C@@H]1[C@@H]2CC[C@@]2(C)[C@H]1CC[C@]2(C)O`, for which the Potency entry in [1], in [2], in [3], in [7], in [10] and in assay [11] was “inactive” in each case. Also, the Potency result in assay [13], in assay [14], in assay [15] and in assay [17] was “inactive” throughout. Also, the Potency in [16] is 15.5 µM (active) and 26.6 µM (active). In assay [18], the compound was called inactive.

Take `N#Cc1nn(-c2c(Cl)cc(C(F)(F)F)cc2Cl)c(N)c1S(=O)C(F)(F)F` (stereo not given): the Potency in assay [1] is 22 µM (active) and inactive; in [10] it was 24.7 µM (active) and inactive; in [16] it was 7.74 µM (active) and 16.8 µM (active). The Potency result in assay [2], in [19], in [6], in assay [7], in assay [9] and in assay [13] was “inactive” throughout. Also, the Potency entry in assay [14], in assay [15] and in assay [17] was “inactive” in each case. In addition, the result in [8] and in assay [18] was inactive.

For the compound `CC(C)=CC1C(C(=O)OCN2C(=O)C3=C(CCCC3)C2=O)C1(C)C` (stereo not given), the Potency result in assay [1], in assay [3], in assay [19], in assay [7], in [9] and in [10] was “inactive” each time. The Potency entry in [11], in assay [13], in assay [14], in assay [15] and in [17] was “inactive” throughout. For the same compound, the result in assay [8] was inactive.

Consider `CC(C)COC(=O)c1ccccc1C(=O)OCC(C)C`, for which the Potency result in assay [1], in assay [3], in assay [5], in [19], in assay [6] and in assay [7] was “inactive” each time. The Potency entry in assay [10], in assay [11], in assay [13], in assay [14], in assay [15] and in [16] was “inactive” each time. Further, the Potency entry in assay [17] and in assay [20] was “inactive” throughout.

As for `Nc1ccc([N+](=O)[O-])cc1N`, the Potency entry in assay [1], in [2], in [3], in [4], in [19] and in assay [7] was “inactive” each time. Further, the Potency result in assay [9], in assay [10], in assay [11], in [13], in assay [14] and in [15] was “inactive” throughout. Also, in assay [20], the Potency entry is “inactive”. The compound was called inactive in [8] and in [18]. Further, the Potency in [16] is 9.68 µM (active) and 30.6 µM (active); in assay [17], 34.7 µM (active) and inactive.

With `N#CC(c1ccccc1)c1ccccc1`, the Potency entry in assay [1], in assay [2], in assay [3], in assay [4], in [5] and in assay [6] was “inactive” in each case. For the same compound, the Potency entry in assay [7], in [9], in assay [10], in [11], in assay [13] and in [14] was “inactive” throughout. Besides, the Potency result in [15], in assay [16], in [17] and in assay [20] was “inactive” in each case. The call in assay [8] and in assay [18] was inactive.
